The source of these data is PMC8384837, “Expanding the binding specificity for RNA recognition by a PUF domain”.

Holding throughout (assay): yeast three-hybrid, YBZ-1, SC-Leu-His + 0.5 mM 3-AT, 4 days
Conditions in all cases: tags: N-Gal4 AD-HA kept; label: inside an RPR1-promoter hybrid RNA with tandem MS2 sites; ssRNA

One assay concerns the target PUM1 PUF domain R7-RRW (Homo sapiens, UniProt Q14671 828-1176, S1079R;N1080R;E1083W). In a few lines:
(§1)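 The interaction score is the logarithmic change in variant frequency from input to selection. It uses log2, with a pseudocount of 1 for absent variants, and frequencies came from PCR-amplified, Illumina-sequenced repeat regions. The libraries were Pumilio-1 PUF domains randomized at the three base-contacting residues per repeat, co-expressed with matching RNA elements in strain YBZ-1 (LexA–MS2 coat fusion, HIS3 reporter). Plating lasted four days on SC-Leu (input) or SC-Leu-His + 0.5 mM 3-AT (selection).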

The next assay addresses PUM1 PUF domain R1-KCS (Homo sapiens, UniProt Q14671 828-1176, S863K;R864C;Q867S). A digest of the protocol: as §1
The next assay concerns the target PUM1 PUF domain R4-ARC (Homo sapiens, UniProt Q14671 828-1176, N971A;H972R;Q975C). In a few lines:
as §1

The target in the next assay is PUM1 PUF domain R3-LWR (Homo sapiens, UniProt Q14671 828-1176, C935L;R936W;Q939R). A digest of the protocol:
as §1

The target in another assay is PUM1 PUF domain R3-LWA (Homo sapiens, UniProt Q14671 828-1176, C935L;R936W;Q939A). A digest of the protocol:
as §1

The target in another assay is PUM1 PUF domain R3-GWA (Homo sapiens, UniProt Q14671 828-1176, C935G;R936W;Q939A). A digest of the protocol:
as §1

In another assay the target is PUM1 PUF domain R5-FHS (Homo sapiens, UniProt Q14671 828-1176, C1007F;R1008H;Q1011S). In a few lines: as §1
The next assay has as its target PUM1 PUF domain R3-RRT (Homo sapiens, UniProt Q14671 828-1176, C935R;Q939T). In a few lines:
as §1

In another assay the target is PUM1 PUF domain R5-KER (Homo sapiens, UniProt Q14671 828-1176, C1007K;R1008E;Q1011R). In a few lines:
as §1

The target of a further assay is PUM1 PUF domain R2-EWD (Homo sapiens, UniProt Q14671 828-1176, N899E;Y900W;Q903D). In a few lines:
as §1

Chain of PUM1 PUF domain R5-FHS (Q14671 828-1176 C1007F/R1008H/Q1011S): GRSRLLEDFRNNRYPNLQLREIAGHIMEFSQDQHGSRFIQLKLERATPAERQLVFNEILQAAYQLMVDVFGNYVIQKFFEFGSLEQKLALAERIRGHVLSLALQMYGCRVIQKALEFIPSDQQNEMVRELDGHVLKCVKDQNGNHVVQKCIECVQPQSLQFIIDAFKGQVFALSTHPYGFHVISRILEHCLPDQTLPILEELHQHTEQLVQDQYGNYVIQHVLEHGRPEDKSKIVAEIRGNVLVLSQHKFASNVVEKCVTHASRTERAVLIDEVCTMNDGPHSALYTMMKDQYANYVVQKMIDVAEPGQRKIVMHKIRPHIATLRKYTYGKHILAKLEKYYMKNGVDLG
Chain of PUM1 PUF domain R3-LWA (Q14671 828-1176 C935L/R936W/Q939A): as the sequence (Q14671 828-1176 C1007F/R1008H/Q1011S) above, with C108L, R109W, Q112A, F180C, H181R, S184Q counted along it
Chain of PUM1 PUF domain R3-LWR (Q14671 828-1176 C935L/R936W/Q939R): as the sequence (Q14671 828-1176 C1007F/R1008H/Q1011S) above, with C108L, R109W, Q112R, F180C, H181R, S184Q counted along it
Chain of PUM1 PUF domain R3-GWA (Q14671 828-1176 C935G/R936W/Q939A): as the sequence (Q14671 828-1176 C1007F/R1008H/Q1011S) above, with C108G, R109W, Q112A, F180C, H181R, S184Q counted along it
Chain of PUM1 PUF domain R4-ARC (Q14671 828-1176 N971A/H972R/Q975C): as the sequence (Q14671 828-1176 C1007F/R1008H/Q1011S) above, with N144A, H145R, Q148C, F180C, H181R, S184Q counted along it
Chain of PUM1 PUF domain R7-RRW (Q14671 828-1176 S1079R/N1080R/E1083W): as the sequence (Q14671 828-1176 C1007F/R1008H/Q1011S) above, with F180C, H181R, S184Q, S252R, N253R, E256W counted along it
Chain of PUM1 PUF domain R1-KCS (Q14671 828-1176 S863K/R864C/Q867S): as the sequence (Q14671 828-1176 C1007F/R1008H/Q1011S) above, with S36K, R37C, Q40S, F180C, H181R, S184Q counted along it
Chain of PUM1 PUF domain R5-KER (Q14671 828-1176 C1007K/R1008E/Q1011R): as the sequence (Q14671 828-1176 C1007F/R1008H/Q1011S) above, with F180K, H181E, S184R counted along it
Chain of PUM1 PUF domain R2-EWD (Q14671 828-1176 N899E/Y900W/Q903D): as the sequence (Q14671 828-1176 C1007F/R1008H/Q1011S) above, with N72E, Y73W, Q76D, F180C, H181R, S184Q counted along it
Chain of PUM1 PUF domain R3-RRT (Q14671 828-1176 C935R/Q939T): as the sequence (Q14671 828-1176 C1007F/R1008H/Q1011S) above, with C108R, Q112T, F180C, H181R, S184Q counted along it

“GGCUAGAACUAGUGGAUCCCCCGGCGCCCGGCGGCUCGAGCCCGGGUAAGUCUAAAUAGUCUGCAUGCCGCCGGGCGCCAUGCCUGCAGGUCGACUCUAGAAAACAUG”: in the assay with PUM1 PUF domain R7-RRW, the binding signal was 4.3 log2 enrichment (interaction score).

For the sequence “GGCUAGAACUAGUGGAUCCCCCGGCGCCCGGCGGCUCGAGCCCGGGUAAGUGUAAAUUGUCUGCAUGCCGCCGGGCGCCAUGCCUGCAGGUCGACUCUAGAAAACAUG”, the binding signal with PUM1 PUF domain R1-KCS is 4.89 log2 enrichment (interaction score).

For the sequence “GGCUAGAACUAGUGGAUCCCCCGGCGCCCGGCGGCUCGAGCCCGGGUAAGUGUACAUAGUCUGCAUGCCGCCGGGCGCCAUGCCUGCAGGUCGACUCUAGAAAACAUG”, the binding signal with PUM1 PUF domain R4-ARC was 0.97 log2 enrichment (interaction score).

As for “GGCUAGAACUAGUGGAUCCCCCGGCGCCCGGCGGCUCGAGCCCGGGUAAGUUUAAAUAGUCUGCAUGCCGCCGGGCGCCAUGCCUGCAGGUCGACUCUAGAAAACAUG”, in the assay with PUM1 PUF domain R7-RRW, the binding signal is 4.75 log2 enrichment (interaction score).

As to “GGCUAGAACUAGUGGAUCCCCCGGCGCCCGGCGGCUCGAGCCCGGGUAAGUGUAAAUCGUCUGCAUGCCGCCGGGCGCCAUGCCUGCAGGUCGACUCUAGAAAACAUG”, in the assay with PUM1 PUF domain R1-KCS, the binding signal is 4.55 log2 enrichment (interaction score).

Regarding “GGCUAGAACUAGUGGAUCCCCCGGCGCCCGGCGGCUCGAGCCCGGGUAAGUGUAAGUAGUCUGCAUGCCGCCGGGCGCCAUGCCUGCAGGUCGACUCUAGAAAACAUG”, the binding signal is 5.5 log2 enrichment (interaction score) with PUM1 PUF domain R3-LWR, 5.58 log2 enrichment (interaction score) with PUM1 PUF domain R3-LWA and 2.87 log2 enrichment (interaction score) with PUM1 PUF domain R3-GWA.

Regarding “GGCUAGAACUAGUGGAUCCCCCGGCGCCCGGCGGCUCGAGCCCGGGUAAGUGUUAAUAGUCUGCAUGCCGCCGGGCGCCAUGCCUGCAGGUCGACUCUAGAAAACAUG”, in the assay with PUM1 PUF domain R5-FHS, the binding signal was 0.94 log2 enrichment (interaction score).

Regarding “GGCUAGAACUAGUGGAUCCCCCGGCGCCCGGCGGCUCGAGCCCGGGUAAGUGUAAUUAGUCUGCAUGCCGCCGGGCGCCAUGCCUGCAGGUCGACUCUAGAAAACAUG”, the binding signal in the assay with PUM1 PUF domain R3-LWR is 4.17 log2 enrichment (interaction score); with PUM1 PUF domain R3-LWA, 4.71 log2 enrichment (interaction score); with PUM1 PUF domain R3-GWA it was 1.14 log2 enrichment (interaction score); in the assay with PUM1 PUF domain R3-RRT it was 3.01 log2 enrichment (interaction score).

For the sequence “GGCUAGAACUAGUGGAUCCCCCGGCGCCCGGCGGCUCGAGCCCGGGUAAGUGUCAAUAGUCUGCAUGCCGCCGGGCGCCAUGCCUGCAGGUCGACUCUAGAAAACAUG”, the results for the binding signal in the assay with PUM1 PUF domain R5-FHS and in the assay with PUM1 PUF domain R5-KER were 1.75 log2 enrichment (interaction score) and 2.91 log2 enrichment (interaction score), respectively.

Regarding “GGCUAGAACUAGUGGAUCCCCCGGCGCCCGGCGGCUCGAGCCCGGGUAAGUGUAUAUAGUCUGCAUGCCGCCGGGCGCCAUGCCUGCAGGUCGACUCUAGAAAACAUG”, in the assay with PUM1 PUF domain R4-ARC, the binding signal was 1.56 log2 enrichment (interaction score).

Regarding “GGCUAGAACUAGUGGAUCCCCCGGCGCCCGGCGGCUCGAGCCCGGGUAAGUGUAAAUAGUCUGCAUGCCGCCGGGCGCCAUGCCUGCAGGUCGACUCUAGAAAACAUG”, the binding signal with PUM1 PUF domain R5-FHS is 2.12 log2 enrichment (interaction score); in the assay with PUM1 PUF domain R3-LWR it was 2.03 log2 enrichment (interaction score); with PUM1 PUF domain R3-LWA, 2.61 log2 enrichment (interaction score); with PUM1 PUF domain R4-ARC it was 5.53 log2 enrichment (interaction score); in the assay with PUM1 PUF domain R3-GWA it was 3.32 log2 enrichment (interaction score).

Regarding “GGCUAGAACUAGUGGAUCCCCCGGCGCCCGGCGGCUCGAGCCCGGGUAAGUGUGAAUAGUCUGCAUGCCGCCGGGCGCCAUGCCUGCAGGUCGACUCUAGAAAACAUG”, in the assay with PUM1 PUF domain R5-FHS, the binding signal was 2.39 log2 enrichment (interaction score).

Take “GGCUAGAACUAGUGGAUCCCCCGGCGCCCGGCGGCUCGAGCCCGGGUAAGUGUAAAGAGUCUGCAUGCCGCCGGGCGCCAUGCCUGCAGGUCGACUCUAGAAAACAUG”: the binding signal with PUM1 PUF domain R2-EWD was 9.68 log2 enrichment (interaction score).
